Publication PMC11006913

What was measured:
Assay in all cases: PBM; 200 nM protein, PBS
Conditions in all cases: dsDNA, one strand shown
HOXB4 [1] = target: HOXB4 (Homo sapiens, UniProt P17483 148-234)
HOXB9 [2] = target: HOXB9 (Homo sapiens, UniProt P17482 171-250, T197M)
HOXA4 [3] = target: HOXA4 (Homo sapiens, UniProt Q00056 201-287, W262R)
HOXC9 [4] = target: HOXC9 (Homo sapiens, UniProt P31274 178-260, K195R)
HOXC10 = HOXC10 (Homo sapiens, UniProt Q9NYD6 254-340)
ALX4 [5] = target: ALX4 (Homo sapiens, UniProt Q9H161 200-286)
Chain of ALX4 (Homo sapiens, UniProt Q9H161 200-286) (Q9H161 200-286): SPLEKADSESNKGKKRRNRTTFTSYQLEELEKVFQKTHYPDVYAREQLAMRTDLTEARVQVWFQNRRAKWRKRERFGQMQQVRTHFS

ALX4 [6] = target: ALX4 (Homo sapiens, UniProt Q9H161 200-286, Q225E)
Chain of ALX4 (Homo sapiens, UniProt Q9H161 200-286, Q225E) (Q9H161 200-286 Q225E): as the sequence (Q9H161 200-286) above, with Q26E counted along it

HOXA2 [7] = target: HOXA2 (Homo sapiens, UniProt O43364 129-215, R185T)
Chain of HOXA2 (Homo sapiens, UniProt O43364 129-215, R185T) (O43364 129-215 R185T): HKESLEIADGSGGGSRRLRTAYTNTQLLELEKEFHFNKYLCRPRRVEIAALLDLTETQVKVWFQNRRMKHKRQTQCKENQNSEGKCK

HOXA4 [8] = target: HOXA4 (Homo sapiens, UniProt Q00056 201-287, R217L)
Chain of HOXA4 (Homo sapiens, UniProt Q00056 201-287, R217L) (Q00056 201-287 R217L): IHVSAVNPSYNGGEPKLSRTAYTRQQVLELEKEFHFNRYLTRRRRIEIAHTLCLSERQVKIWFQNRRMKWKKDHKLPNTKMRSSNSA

HOXB9 [9] = target: HOXB9 (Homo sapiens, UniProt P17482 171-250)
Chain of HOXB9 (Homo sapiens, UniProt P17482 171-250) (P17482 171-250): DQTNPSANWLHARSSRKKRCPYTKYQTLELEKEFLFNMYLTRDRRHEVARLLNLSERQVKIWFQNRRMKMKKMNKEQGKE

HOXB4 [10] = target: HOXB4 (Homo sapiens, UniProt P17483 148-234, V174I)
Chain of HOXB4 (Homo sapiens, UniProt P17483 148-234, V174I) (P17483 148-234 V174I): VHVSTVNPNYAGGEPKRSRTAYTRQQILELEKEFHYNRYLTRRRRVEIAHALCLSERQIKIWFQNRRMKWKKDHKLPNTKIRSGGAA

HOXC9 [11] = target: HOXC9 (Homo sapiens, UniProt P31274 178-260)
Chain of HOXC9 (Homo sapiens, UniProt P31274 178-260) (P31274 178-260): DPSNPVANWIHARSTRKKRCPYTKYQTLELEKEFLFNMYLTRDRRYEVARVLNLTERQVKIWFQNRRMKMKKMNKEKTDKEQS

HOXC9 [12] = target: HOXC9 (Homo sapiens, UniProt P31274 178-260, R193K)
Chain of HOXC9 (Homo sapiens, UniProt P31274 178-260, R193K) (P31274 178-260 R193K): as the sequence (P31274 178-260) above, with R16K counted along it

HOXA2 [13] = target: HOXA2 (Homo sapiens, UniProt O43364 129-215, R185K)
Chain of HOXA2 (Homo sapiens, UniProt O43364 129-215, R185K) (O43364 129-215 R185K): as the sequence (O43364 129-215 R185T) above, with T57K counted along it

HOXA4 [14] = target: HOXA4 (Homo sapiens, UniProt Q00056 201-287)
Chain of HOXA4 (Homo sapiens, UniProt Q00056 201-287) (Q00056 201-287): as the sequence (Q00056 201-287 R217L) above, with L17R counted along it

HOXB9 [15] = target: HOXB9 (Homo sapiens, UniProt P17482 171-250, R186Q)
Chain of HOXB9 (Homo sapiens, UniProt P17482 171-250, R186Q) (P17482 171-250 R186Q): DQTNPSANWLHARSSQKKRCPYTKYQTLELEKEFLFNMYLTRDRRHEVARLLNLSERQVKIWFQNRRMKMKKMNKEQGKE

HOXC9 [16] = target: HOXC9 (Homo sapiens, UniProt P31274 178-260, R222W)
Chain of HOXC9 (Homo sapiens, UniProt P31274 178-260, R222W) (P31274 178-260 R222W): as the sequence (P31274 178-260) above, with R45W counted along it

HOXA2 [17] = target: HOXA2 (Homo sapiens, UniProt O43364 129-215, Y150S)
Chain of HOXA2 (Homo sapiens, UniProt O43364 129-215, Y150S) (O43364 129-215 Y150S): as the sequence (O43364 129-215 R185T) above, with Y22S, T57R counted along it

HOXA4 [18] = target: HOXA4 (Homo sapiens, UniProt Q00056 201-287, W262F)
Chain of HOXA4 (Homo sapiens, UniProt Q00056 201-287, W262F) (Q00056 201-287 W262F): as the sequence (Q00056 201-287 R217L) above, with L17R, W62F counted along it

HOXA2 [19] = target: HOXA2 (Homo sapiens, UniProt O43364 129-215)
Chain of HOXA2 (Homo sapiens, UniProt O43364 129-215) (O43364 129-215): as the sequence (O43364 129-215 R185T) above, with T57R counted along it

Chain of HOXC10 (Q9NYD6 254-340): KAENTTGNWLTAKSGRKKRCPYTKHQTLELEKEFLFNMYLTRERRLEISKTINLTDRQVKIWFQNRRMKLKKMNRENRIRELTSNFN
Chain of HOXB9 (Homo sapiens, UniProt P17482 171-250, T197M) (P17482 171-250 T197M): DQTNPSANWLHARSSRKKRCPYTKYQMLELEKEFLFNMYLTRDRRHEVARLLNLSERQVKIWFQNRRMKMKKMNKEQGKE
Chain of HOXA4 (Homo sapiens, UniProt Q00056 201-287, W262R) (Q00056 201-287 W262R): as the sequence (Q00056 201-287 R217L) above, with L17R, W62R counted along it
Chain of HOXB4 (Homo sapiens, UniProt P17483 148-234) (P17483 148-234): as the sequence (P17483 148-234 V174I) above, with I27V counted along it
Chain of HOXC9 (Homo sapiens, UniProt P31274 178-260, K195R) (P31274 178-260 K195R): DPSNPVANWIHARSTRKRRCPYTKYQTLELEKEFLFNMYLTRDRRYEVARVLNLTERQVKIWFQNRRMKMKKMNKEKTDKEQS

AGTAATTA
binding signal (HOXB4 [1]): 13.6 upbm affinity estimate (log intensity, higher = more binding, comparable within an allelic series) | binding signal (HOXB9 [2]): 10.6 upbm affinity estimate (log intensity, higher = more binding, comparable within an allelic series) | binding signal (HOXA4 [3]): 10.9 upbm affinity estimate (log intensity, higher = more binding, comparable within an allelic series) | binding signal (HOXC9 [4]): 13.1 upbm affinity estimate (log intensity, higher = more binding, comparable within an allelic series) | binding signal (HOXC10): 12.3 upbm affinity estimate (log intensity, higher = more binding, comparable within an allelic series) | binding signal (ALX4 [5]): 14.3 upbm affinity estimate (log intensity, higher = more binding, comparable within an allelic series) | binding signal (ALX4 [6]): 13.8 upbm affinity estimate (log intensity, higher = more binding, comparable within an allelic series) | binding signal (HOXA2 [7]): 13.9 upbm affinity estimate (log intensity, higher = more binding, comparable within an allelic series) | binding signal (HOXA4 [8]): 13.1 upbm affinity estimate (log intensity, higher = more binding, comparable within an allelic series) | binding signal (HOXB9 [9]): 12.3 upbm affinity estimate (log intensity, higher = more binding, comparable within an allelic series) | binding signal (HOXB4 [10]): 14.4 upbm affinity estimate (log intensity, higher = more binding, comparable within an allelic series) | binding signal (HOXC9 [11]): 13 upbm affinity estimate (log intensity, higher = more binding, comparable within an allelic series) | binding signal (HOXC9 [12]): 13 upbm affinity estimate (log intensity, higher = more binding, comparable within an allelic series) | binding signal (HOXA2 [13]): 14 upbm affinity estimate (log intensity, higher = more binding, comparable within an allelic series) | binding signal (HOXA4 [14]): 14.3 upbm affinity estimate (log intensity, higher = more binding, comparable within an allelic series) | binding signal (HOXB9 [15]): 12.1 upbm affinity estimate (log intensity, higher = more binding, comparable within an allelic series) | binding signal (HOXC9 [16]): 11.1 upbm affinity estimate (log intensity, higher = more binding, comparable within an allelic series) | binding signal (HOXA2 [17]): 11.1 upbm affinity estimate (log intensity, higher = more binding, comparable within an allelic series) | binding signal (HOXA4 [18]): 12.6 upbm affinity estimate (log intensity, higher = more binding, comparable within an allelic series) | binding signal (HOXA2 [19]): 13.3 upbm affinity estimate (log intensity, higher = more binding, comparable within an allelic series)

TTAATTAA
binding signal (HOXB4 [1]): 13.5 upbm affinity estimate (log intensity, higher = more binding, comparable within an allelic series) | binding signal (HOXB9 [2]): 10.4 upbm affinity estimate (log intensity, higher = more binding, comparable within an allelic series) | binding signal (HOXA4 [3]): 11 upbm affinity estimate (log intensity, higher = more binding, comparable within an allelic series) | binding signal (HOXC9 [4]): 12.9 upbm affinity estimate (log intensity, higher = more binding, comparable within an allelic series) | binding signal (HOXC10): 12.4 upbm affinity estimate (log intensity, higher = more binding, comparable within an allelic series) | binding signal (ALX4 [5]): 14.7 upbm affinity estimate (log intensity, higher = more binding, comparable within an allelic series) | binding signal (ALX4 [6]): 14.7 upbm affinity estimate (log intensity, higher = more binding, comparable within an allelic series) | binding signal (HOXA2 [7]): 13.7 upbm affinity estimate (log intensity, higher = more binding, comparable within an allelic series) | binding signal (HOXA4 [8]): 13.2 upbm affinity estimate (log intensity, higher = more binding, comparable within an allelic series) | binding signal (HOXB9 [9]): 12.3 upbm affinity estimate (log intensity, higher = more binding, comparable within an allelic series) | binding signal (HOXB4 [10]): 14.2 upbm affinity estimate (log intensity, higher = more binding, comparable within an allelic series) | binding signal (HOXC9 [11]): 12.8 upbm affinity estimate (log intensity, higher = more binding, comparable within an allelic series) | binding signal (HOXC9 [12]): 12.7 upbm affinity estimate (log intensity, higher = more binding, comparable within an allelic series) | binding signal (HOXA2 [13]): 13.7 upbm affinity estimate (log intensity, higher = more binding, comparable within an allelic series) | binding signal (HOXA4 [14]): 14.3 upbm affinity estimate (log intensity, higher = more binding, comparable within an allelic series) | binding signal (HOXB9 [15]): 12 upbm affinity estimate (log intensity, higher = more binding, comparable within an allelic series) | binding signal (HOXC9 [16]): 11.5 upbm affinity estimate (log intensity, higher = more binding, comparable within an allelic series) | binding signal (HOXA2 [17]): 10.8 upbm affinity estimate (log intensity, higher = more binding, comparable within an allelic series) | binding signal (HOXA4 [18]): 13.1 upbm affinity estimate (log intensity, higher = more binding, comparable within an allelic series) | binding signal (HOXA2 [19]): 13.1 upbm affinity estimate (log intensity, higher = more binding, comparable within an allelic series)

GTTAATTA
binding signal (HOXB4 [1]): 13.5 upbm affinity estimate (log intensity, higher = more binding, comparable within an allelic series) | binding signal (HOXB9 [2]): 10.3 upbm affinity estimate (log intensity, higher = more binding, comparable within an allelic series) | binding signal (HOXA4 [3]): 11 upbm affinity estimate (log intensity, higher = more binding, comparable within an allelic series) | binding signal (HOXC9 [4]): 12.9 upbm affinity estimate (log intensity, higher = more binding, comparable within an allelic series) | binding signal (HOXC10): 12.3 upbm affinity estimate (log intensity, higher = more binding, comparable within an allelic series) | binding signal (ALX4 [5]): 14.5 upbm affinity estimate (log intensity, higher = more binding, comparable within an allelic series) | binding signal (ALX4 [6]): 14.5 upbm affinity estimate (log intensity, higher = more binding, comparable within an allelic series) | binding signal (HOXA2 [7]): 13.9 upbm affinity estimate (log intensity, higher = more binding, comparable within an allelic series) | binding signal (HOXA4 [8]): 13.2 upbm affinity estimate (log intensity, higher = more binding, comparable within an allelic series) | binding signal (HOXB9 [9]): 12 upbm affinity estimate (log intensity, higher = more binding, comparable within an allelic series) | binding signal (HOXB4 [10]): 14.3 upbm affinity estimate (log intensity, higher = more binding, comparable within an allelic series) | binding signal (HOXC9 [11]): 12.8 upbm affinity estimate (log intensity, higher = more binding, comparable within an allelic series) | binding signal (HOXC9 [12]): 12.8 upbm affinity estimate (log intensity, higher = more binding, comparable within an allelic series) | binding signal (HOXA2 [13]): 13.8 upbm affinity estimate (log intensity, higher = more binding, comparable within an allelic series) | binding signal (HOXA4 [14]): 14.3 upbm affinity estimate (log intensity, higher = more binding, comparable within an allelic series) | binding signal (HOXB9 [15]): 11.8 upbm affinity estimate (log intensity, higher = more binding, comparable within an allelic series) | binding signal (HOXC9 [16]): 11.1 upbm affinity estimate (log intensity, higher = more binding, comparable within an allelic series) | binding signal (HOXA2 [17]): 10.9 upbm affinity estimate (log intensity, higher = more binding, comparable within an allelic series) | binding signal (HOXA4 [18]): 13 upbm affinity estimate (log intensity, higher = more binding, comparable within an allelic series) | binding signal (HOXA2 [19]): 13.2 upbm affinity estimate (log intensity, higher = more binding, comparable within an allelic series)

CTTAATTA
binding signal (HOXB4 [1]): 13.5 upbm affinity estimate (log intensity, higher = more binding, comparable within an allelic series) | binding signal (HOXB9 [2]): 10.2 upbm affinity estimate (log intensity, higher = more binding, comparable within an allelic series) | binding signal (HOXA4 [3]): 11 upbm affinity estimate (log intensity, higher = more binding, comparable within an allelic series) | binding signal (HOXC9 [4]): 12.7 upbm affinity estimate (log intensity, higher = more binding, comparable within an allelic series) | binding signal (HOXC10): 12.2 upbm affinity estimate (log intensity, higher = more binding, comparable within an allelic series) | binding signal (ALX4 [5]): 14.5 upbm affinity estimate (log intensity, higher = more binding, comparable within an allelic series) | binding signal (ALX4 [6]): 14.3 upbm affinity estimate (log intensity, higher = more binding, comparable within an allelic series) | binding signal (HOXA2 [7]): 13.8 upbm affinity estimate (log intensity, higher = more binding, comparable within an allelic series) | binding signal (HOXA4 [8]): 13.1 upbm affinity estimate (log intensity, higher = more binding, comparable within an allelic series) | binding signal (HOXB9 [9]): 11.8 upbm affinity estimate (log intensity, higher = more binding, comparable within an allelic series) | binding signal (HOXB4 [10]): 14.2 upbm affinity estimate (log intensity, higher = more binding, comparable within an allelic series) | binding signal (HOXC9 [11]): 12.6 upbm affinity estimate (log intensity, higher = more binding, comparable within an allelic series) | binding signal (HOXC9 [12]): 12.6 upbm affinity estimate (log intensity, higher = more binding, comparable within an allelic series) | binding signal (HOXA2 [13]): 13.8 upbm affinity estimate (log intensity, higher = more binding, comparable within an allelic series) | binding signal (HOXA4 [14]): 14.3 upbm affinity estimate (log intensity, higher = more binding, comparable within an allelic series) | binding signal (HOXB9 [15]): 11.5 upbm affinity estimate (log intensity, higher = more binding, comparable within an allelic series) | binding signal (HOXC9 [16]): 11.1 upbm affinity estimate (log intensity, higher = more binding, comparable within an allelic series) | binding signal (HOXA2 [17]): 11 upbm affinity estimate (log intensity, higher = more binding, comparable within an allelic series) | binding signal (HOXA4 [18]): 13 upbm affinity estimate (log intensity, higher = more binding, comparable within an allelic series) | binding signal (HOXA2 [19]): 13.1 upbm affinity estimate (log intensity, higher = more binding, comparable within an allelic series)
